Compound activity (PubChem BioAssay)
Only some compounds are listed: those with a hit (about 17% of all), similar ones and a draw of the others.
S2 tox: Viability Counterscreen for Primary qHTS for Inhibitors of ATXN expression. Potency, µM (doses to about 56.7 µM), actives largely listed as cytotoxic. 400,000 compounds, 0.49% hits. S2 cells (HEK-293 line with an ATXN2-luciferase reporter) viability, CellTiter-Fluor protease fluorescence, 24 h; also: nearly all actives have a fitted effect of over 40% in size
HepG2 tox: qHTS for Inhibitors of TGF-b: Cytotox Counterscreen; HepG2 CAGA-GFP viability, ATP luminescence, 18 h; 410,000 compounds, 0.76% hits; Potency, µM (top dose mostly 46.1 µM), without a hit: top-dose activity change, negative = cytotoxicity, hits mostly cytotoxic
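CellTiter-Glo luminescence gave cytotoxicity after 18 hours at 37 degrees C. The cells were HepG2 CAGA-GFP in 1% FBS DMEM, stimulated with 500 pg/mL TGF-beta after compound addition. %Activity was normalised to no-cell wells (complete cell-killing) and DMSO (no toxicity), and curves were fitted and classified.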
TDP1 cell noCPT: qHTS for Inhibitors of human tyrosyl-DNA phosphodiesterase 1 (TDP1): qHTS in cells in absence of CPT. 420,000 compounds, 15% hits. Potency, µM (top dose mostly 46.2 µM), for the others: at the top dose activity change, negative = growth inhibition, usual class: inhibitors. DT40 Tdp1-/- hTDP1 cells, no CPT, ATP luminescence, 48 h; also: % is scaled to controls: 0 for no effect and ±100 for the full control effect; nearly all actives have a fitted effect of over 55% in size
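Readout: luminescence from CellTiter-Glo after 30 min in the dark at RT. Cells: DT40 Tdp1-/- with stable hTDP1, 400/well. Exposure: compounds alone, ≥48 hr, 37 °C.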
TGFb SMAD3 inh: qHTS for Inhibitors of TGF-b. HepG2 CAGA-GFP TGF-b/SMAD3 reporter, GFP fluorescence, 18 h; TGF-beta stimulated, 500 pg/mL final. Potency, µM (titrated, usually from 46.1 µM), for inactives: top-dose activity, negative = inhibition, most hits filed as inhibitors. 410,000 compounds, 1.2% hits. AID 588855, 2011; also: % is scaled to controls: 0 for no effect and ±100 for the full control effect; nearly all actives have a fitted effect of over 65% in size
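GFP signal (ex488/em500-530) from TGF-beta-stimulated HEPG2 CAGA-GFP cells, 500 pg/mL final, 18 h at 37 degrees C in DMEM plus 1% FBS, normalized to unstimulated and DMSO-stimulated controls.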
DT40 TDP1 CPT: qHTS for Inhibitors of human tyrosyl-DNA phosphodiesterase 1 (TDP1): qHTS in cells in presence of CPT; 420,000 compounds, 12% hits; AID 686979, 2013; chicken DT40 Tdp1-/-;hTDP1 cells + 20 nM CPT, ATP luminescence, 48 h; Potency, µM (titrated, usually from 46.2 µM), without a hit: at the top dose activity change, negative = growth inhibition, most hits filed as inhibitors; also: % is scaled to controls: 0 for no effect and ±100 for the full control effect; nearly all actives have a fitted effect of over 55% in size
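Cell growth measured by CellTiter-Glo luminescence after a minimum 48 h, 37 C compound exposure with 20 nM CPT in Tdp1-knockout DT40 cells stably expressing hTDP1, seeded 400/well; qHTS titration format.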
ATXN2 expr inh: Primary qHTS for Inhibitors of ATXN expression; 360,000 compounds, 0.72% hits; HEK-293 ATXN2-luciferase reporter, luminescence, 24 h; Potency, µM (top dose mostly 57 µM), for inactives: top-dose activity change, negative = inhibition, usual class: inhibitors; AID 1745845, 2022; also: % is scaled to controls: 0 for no effect and ±100 for the full control effect; nearly all actives have a fitted effect of over 55% in size
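qHTS (up to 57 uM final) was run with 24 h compound exposure of reporter cells at 37 °C. Each well was multiplexed: SteadyGlo luminescence measured ATXN2-luciferase expression after a fluorogenic Gly-Phe-AFC viability readout (25 uM final).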
Numbers without * were called inactive; i = inactive; ? = inconclusive; · = not tested or not shown; [ ] = remark or other dose. Calls follow the shape of the dose curve; as a rule, active = well fitted curve in the direction sought with a large enough effect; inconclusive = small, poorly fitted or top-dose-only effect, or another doubt; inactive = no such curve, though single readings can be large; an effect the other way counts as inactive or inconclusive. Potency is read from the fitted curve at half-maximal effect.

SMILES | S2 tox | HepG2 tox | TDP1 cell noCPT | TGFb SMAD3 inh | DT40 TDP1 CPT | ATXN2 expr inh
CCN(c1ccc2c(c1)OCO2)S(=O)(=O)c1cc2c(cc1Br)CCN2C(=O)C1CC1 | i | 3% | 21µM* | 9% | 16µM* | -18%
O=C(C(=O)N1CCN(c2ccccc2)CC1)c1ccccc1 | · | · | -1% | · | 14% | ·
COc1cc(-c2nnn(CC(=O)Nc3ccc(OC(F)(F)F)cc3)n2)cc(OC)c1OC | i | -29% | 7.3µM* | ? | 21µM* | -26%
CCCCC(=O)NC(=S)Nc1c(C)cc(Br)cc1C | i | -5% | 18µM* | -20% | 21µM* | ·
O=C(NCCOc1ccccc1)c1cc2ccccc2o1 | i | 0% | -14% | 17% | 0% | 58%
Cc1sc(NC(=O)CN2CCCC2)nc1-c1ccc2c(c1)CCN2C(=O)c1ccc(F)cc1 | i | -1% | 18µM* | -11% | ? | -10%
CC1(C)O[C@@H]1COc1c2ccoc2cc2oc(=O)ccc12 | i | 10% | 18µM* | -1% | 12µM* | 6%
O=C(NCCc1ccc(Cl)cc1)c1ccc(CSCc2cccc(Cl)c2)o1 | ? | -32% | ? | ? | ? | ?
O=C(CC1Sc2ccc(C(F)(F)F)cc2NC1=O)Nc1ccc(Cl)c(C(F)(F)F)c1 (stereo not given) | i | -97% | ? | 14µM* | ? | ?
COc1ccc(C(C(=O)NC2CCCCC2)N(C(=O)CCl)c2ccc(C)cc2)cc1 (stereo not given) | · | -39% | 1.6µM* | ? | 1.8µM* | ?
CCOC(=O)c1sc(=S)n(C)c1NC(=O)c1ccccc1 | i | -2% | 21µM* | 2% | ? | -4%
COc1ccc(C(c2nnnn2C(C)C)N2CCN(C(=O)c3ccco3)CC2)cc1 (stereo not given) | i | 0% | -6% | 7% | 5% | -1%
NC1(C(=O)O)CSSC1 | ? | -15% | 7.3µM* | ? | -118% | ?
CN1OC[C@@H]2CN(Cc3ccc(Cl)cc3)[C@H](c3cccc(Br)c3)C[C@@H]21 | ? | -48% | 16µM* | ? | ? | -22%
C[C@H]1C[C@]2(O[C@@H]2C)C(=O)O[C@@H]2CCN(C)C/C=C(/COC(=O)[C@]1(C)O)C2=O | · | · | 4% | · | -5% | ·
O=C(NCCCN1CCN(CCCNC(=O)c2cccc(Cl)c2)CC1)c1cccc(Cl)c1 | ? | 4% | ? | -11% | 18µM* | -9%
COc1ccc2nc(NC(=O)Cc3cccs3)sc2c1 | i | -8% | ? | 0% | ? | 63%
Cc1ccc(CNC(=O)COC(=O)c2cc3c(s2)CCC(C)C3)cc1 (stereo not given) | i | -42% | ? | -21% | 21µM* | -12%
COc1ccccc1NS(=O)(=O)c1cc(NC(=O)c2ccccc2C)ccc1N1CCOCC1 | i | -5% | ? | ? | ? | 7%
N#C/C(=C\c1cccc(OCC(=O)O)c1)c1nc2ccccc2[nH]1 | i | 2% | 14% | 6% | 4% | 23%
COc1ccc(NC(=O)CC2Sc3ncnn3C2=O)cc1 (stereo not given) | · | -3% | 12µM* | 7% | 5.2µM* | ?
CCCCC1S/C(=N/N=C/c2ccco2)NC1=O (stereo not given) | i | -5% | ? | -1% | 16µM* | 1%
C[C@H]1CN([C@@H](C)CO)C(=O)CCCn2nncc2CO[C@@H]1CN(C)Cc1ccc(C(F)(F)F)cc1 | i | -4% | -29% | -3% | 3% | 7%
CN(C)S(=O)(=O)c1cccc(NC(=O)COC(=O)CNC(=O)c2ccccc2F)c1 | i | -10% | -3% | 1% | -20% | ·
O=C(CSc1ccc(Cl)cc1)Nc1ccc(N2CCN(C(=O)c3ccc(Cl)cc3)CC2)cc1 | i | -3% | 15µM* | -28% | 18µM* | -19%
SMILES | S2 tox | HepG2 tox | TDP1 cell noCPT | TGFb SMAD3 inh | DT40 TDP1 CPT | ATXN2 expr inh
O=C(Nc1ccc(Cl)cc1)c1ccc(Br)cc1F | i | 0% | ? | -1% | -11% | ·
Cc1ccc(NC(=O)c2ccc(C)c(S(=O)(=O)N3CCCCCC3)c2)cc1 | ? | -12% | · | -13% | · | -4%
CCc1ccc(NC(=O)CSc2nc3c(sc4ccccc43)c(=O)n2CCCOC)cc1 | i | 6% | ? | 0% | ? | -5%
O=C(Nc1nnc(-c2ccncc2)o1)c1ccc2ccccc2c1 | i | -21% | 7.3µM* | -15% | 8.2µM* | -28%
COc1ccc(S(=O)(=O)N2CCc3cc4c(cc3C2C)OCCCO4)cc1 (stereo not given) | i | 3% | ? | ? | 16µM* | -30%
Cc1ccc(Nc2nc3ccc(C(=O)c4ccccc4)cc3n3c(C)nnc23)c(C)c1 | · | 17% | -20% | 0% | -13% | ·
CC(C)OC(=O)Nc1ccc2nc(-c3cscn3)[nH]c2c1 | · | · | 1.2µM* | · | 0.84µM* | ·
COc1ccc(-c2nnn(CC(=O)N(Cc3ccc(F)cc3)C(C(=O)NC3CCCC3)c3ccc(F)cc3)n2)cc1 (stereo not given) | i | -10% | ? | 5% | 21µM* | ?
O=C(Nc1ncccc1O)c1ccc(NS(=O)(=O)c2ccc3[nH]c(=O)[nH]c3c2)cc1 | i | -16% | ? | -9% | ? | 0%
COc1ccccc1Nc1nc2c(S(=O)(=O)c3ccc(C(C)C)cc3)nnn2c2ccsc12 | · | -54% | -5% | ? | -4% | ·
Cc1c(C(=O)N2CCCC2)oc2c1-c1nn(CC(=O)NCCCN3CCCCC3)cc1CC2 | i | -3% | 2% | 1% | -2% | -17%
Cc1coc2c(C)c3oc(=O)c(CCC(=O)NCCc4ccc(Cl)cc4)c(C)c3cc12 | · | 4% | 12µM* | -2% | ? | ·
Cc1cc(C)cc(NC(=O)c2ccc3c(O)c(S(=O)(=O)c4ccccc4)c(=O)[nH]c3c2)c1 | i | -2% | 18% | -33% | 12% | 0%
Cc1noc(C)c1C(=O)N1CCCC(C(=O)c2ccc(Cl)cc2)C1 (stereo not given) | i | -5% | ? | 3% | -18% | -3%
